Hits are enriched below; roughly 2.9% of the tested compounds scored in any of these assays.
KKLEB cytotox: CF airway cell cytotoxicity counter-screen. KKLEB CF airway cells viability, ATPlite luminescence, overnight; stronger effect = lower value; cells stimulated with P. aeruginosa culture filtrate. actives 0.36% (n = 360,000). activity change (cytotoxicity), % at 5 µM;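 active = corrected activity change at or below -50% at 5 µM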
EBV LMP1 NFkB: Epstein-Barr LMP1 NF-kappaB reporter inhibition; LMP1-induced NF-kappaB luciferase reporter cells, luminescence; inhibition, % at 12.5 µM; actives 0.69% (n = 350,000); AID 504558; in the data active = inhibition above about 41%;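 note: 0% = neutral control wells and 100% = reference inhibitor control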
Peg3 prom inh-1: Peg3 promoter activity inhibition; HeLa PEG-Prom luciferase reporter, luminescence, overnight; inhibition, % at 20 µM; actives 1.7% (n = 360,000);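 active = inhibition of at least 50% at 20 µM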
CF NFkB block: cystic fibrosis NF-kB activation inhibition. KKLEB NF-kB-GFP reporter, PAF-induced, GFP fluorescence overnight. inhibition, % at 5 µM. actives 0.86% (n = 360,000);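 active = at least 50% inhibition at 5 µM, scaled per plate between neutral and stimulator controls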;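 note: PAF is a Pseudomonas aeruginosa culture filtrate used as stimulus; plate controls were PAF-stimulated DMSO wells for no effect and unstimulated DMSO wells for full effect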
MITF TRPM1 inh: reduces MITF-dependent TRPM1 promoter luciferase signal. inhibition, % at 12.5 µM. actives 0.83% (n = 330,000). SK-MEL-5 TRPM1 promoter luciferase, 24 h;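 active = mean inhibition across replicates of 60% or more, whatever share of single replicates reaches that level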
Shn3 inh set2: Schnurri-3 reporter inhibition in Clone20 osteoblasts. actives 0.52% (n = 360,000). Clone20 osteoblast Shn3 3'UTR firefly luciferase, 24 h. inhibition, % at 12.5 µM;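 active = mean inhibition of at least 75% with every replicate also reaching 75%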;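 note: 0% = median of neutral control wells and 100% = pilot-screen positive control compound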
Peg3 prom inh-2: confirmation of Peg3 promoter inhibitors | shares compounds with Peg3 prom inh-1 | HeLa PEG-Prom luciferase reporter, luminescence, overnight | inhibition, % at 20 µM | actives 84% (n = 1,300) | AID 602417;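 active = at 20 µM dose, 40% or more inhibition averaged across four replicates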
* hit, by the source's call; ? = inconclusive; . = no result given.

SMILES	KKLEB cytotox	EBV LMP1 NFkB	Peg3 prom inh-1	CF NFkB block	MITF TRPM1 inh	Shn3 inh set2	Peg3 prom inh-2
CCCn1c(=N)n(CC(=O)c2ccc(OCC(=O)OC)cc2)c2ccccc21	-15	-3	6	-4	8	2	.
CCN(C(=O)COC(=O)/C=C/c1cccc(Br)c1)C1CCS(=O)(=O)C1 (centres undefined)	12	0	41	-8	11	-4	.
Nc1cccc2nc3ccccc3cc12	-8	-14	95*	-89	85*	-59	99*
COc1ccc(-n2c(O)c(C=Nc3ccccc3)c3ccccc3c2=O)cc1OC	7	0	5	-11	-6	35	.
Cc1ccc(C(=O)Nc2ccc3c(c2)OCCO3)c(C)c1	-29	58*	68*	-19	66*	57	35
COC(=O)c1c(N)sc(C(=O)NCCc2ccccc2)c1C	-20	67*	78*	-4	63*	31	65*
Cc1ccc(S(=O)(=O)N2C[C@H]3C(=O)C[C@@H](c4ccccc4)N(S(=O)(=O)c4ccccc4)[C@H]3C[C@H]2c2ccccc2)cc1	-16	.	-8	18	.	13	.
Nc1nc(SCc2ccccc2)c2[nH]cnc2n1	-22	4	-11	22	-8	16	.
CC(C)c1nnc(NC(=O)CS(=O)(=O)Cc2ccccc2)s1	-6	-6	4	10	6	-10	.
CCOC(=O)c1c(C)[nH]c(C(=O)CSc2nnc(-c3ccncc3)n2CC)c1C	0	1	21	19	-6	3	.
CC(C)(C)c1ccc(OCCCNCc2ccccc2)cc1	-10	8	112*	8	43	-9	61*
CN(CCN1CCOCC1)C(=O)C1CCC(=O)N(Cc2ccc(Cl)cc2)C1 (centres undefined)	5	-2	-11	4	.	-13	.
CN(C(=O)COC(=O)/C=C/c1cccc([N+](=O)[O-])c1)C1CCS(=O)(=O)C1 (centres undefined)	-4	-2	51*	9	26	-5	62*
CN(Cc1ccco1)C(=O)CC[C@H]1O[C@@H](n2ccc(=O)[nH]c2=O)[C@H](O)[C@@H]1O	6	.	13	-9	.	-5	.
CCc1nc2ccc(C(=O)Nc3ccc(C(N)=O)cc3)cn2c1N(CCC(C)C)CCN(C)C	0	.	-9	-8	.	-11	.
CCCCC(=O)NC(c1ccccc1)c1ccc2cccnc2c1O (centres undefined)	0	48*	55*	-14	65*	93*	88*
CCOc1cc(/C=N/N=C(N)N)ccc1OCc1ccc(Cl)cc1	-24	5	99*	6	90*	95*	97*
O=C(CN(c1ccc(Cl)cc1)S(=O)(=O)c1ccc(Cl)c([N+](=O)[O-])c1)NCCc1ccccc1	-1	9	87*	-9	51	36	31
COc1ccc2sc(N(CCCN(C)C)C(=O)c3ccc(S(=O)(=O)N4CCCc5ccccc54)cc3)nc2c1	-15	-17	84*	5	77*	11	96*
CN=c1scc(C)n1/N=C/c1ccc(O)cc1O	-13	35	-96	-8	-7	-6	.
CC(C)c1nnc(NC(=O)CC(=O)Nc2ccccc2C(=O)O)s1	9	31	57*	1	32	21	34
CCNC(=O)CC1C(=O)N(CC)C(=S)N1NC(=O)c1ccc(Cl)cc1 (centres undefined)	-2	-18	-29	18	6	16	.
c1nc(N2CCCCC2)c2[nH]cnc2n1	-19	0	13	22	-9	-1	.
Cc1cc(C(=O)COC(=O)C2=COCCO2)c(C)n1-c1ccccc1	-19	72*	60*	0	81*	37	72*
O=S(=O)(c1ccccc1F)N1CCN(CCOc2ccccc2)CC1	0	5	2	-10	2	13	.
SMILES	KKLEB cytotox	EBV LMP1 NFkB	Peg3 prom inh-1	CF NFkB block	MITF TRPM1 inh	Shn3 inh set2	Peg3 prom inh-2
O=C(O)c1ccc(N/N=C/c2ccc(C(F)(F)F)cc2)cc1	-2	44*	66*	6	68*	21	52*
CC(C)(c1ccccc1)c1ccc(OCC(O)CNC2CCN(Cc3ccccc3)CC2)cc1 (centres undefined)	-22	-13	107*	12	79*	37	99*
COc1cccc(NC(=O)C2(C)CCN2C(=O)CC2CC2)c1 (centres undefined)	3	.	4	-8	.	15	.
CCCN(CC(=O)Nc1cc(Cl)cc(Cl)c1)CC(=O)Nc1ccc(F)c(F)c1F	-24	-6	87*	6	-21	10	91*
Cc1ccc(Cn2c(=N)n(CC(=O)c3ccccc3)c3ccccc32)cc1	-15	2	92*	12	1	83	86*
CC(C)C[C@H]1CNC(=S)N1C[C@H]1CCCN1C[C@H](Cc1ccc(O)cc1)N1C[C@H](Cc2ccccc2)N(CC2CCCCC2)C1=S	-4	.	16	-5	.	19	.
CCOC(=O)c1ccc(N2N=C(C)/C(=C/C=C/c3ccco3)C2=O)cc1	12	-10	-21	-38	6	-14	.
Cc1onc(-c2ccc(Cl)cc2Cl)c1-c1csc(N/N=C/c2ccccc2Cl)n1	-26	23	65*	20	-8	7	37
CC(C)N(C(=O)[C@H]1C[C@H](CC(=O)NCC23CC4CC(CC(C4)C2)C3)C(=O)N2CCc3c([nH]c4ccc(Cl)cc34)[C@]12C)C(C)C	-3	-5	63*	39	19	62	43*
Cc1cc(C(=O)COC(=O)c2ccccc2Br)c(C)n1CC1CCCO1 (centres undefined)	-32	75*	54*	15	76*	?	78*
CCOc1ccc(NC(=O)c2nnn(CC(=O)Nc3ccccc3OCC)c2N)cc1	-1	0	-33	2	-8	-6	.
CCOC(=O)c1cnc2c(cnn2C)c1NCCCN(C)C	0	-3	62*	-17	-1	2	56*
COc1cc(CNCCCN2CCOCC2)cc(Br)c1OCc1ccc(Cl)cc1	-30	-52	100*	27	50	-17	100*
C[C@@H]1CN([C@@H](C)CO)C(=O)CCCn2nncc2CO[C@@H]1CN(C)C(=O)Nc1cccc(Oc2ccccn2)c1	4	0	4	-16	.	1	.
C=CCn1c(=NC(=O)c2ccc(S(=O)(=O)N3CCc4ccccc4C3)cc2)sc2cc(S(N)(=O)=O)ccc21	-14	4	72*	22	17	35	8
CCOC(=O)Cc1csc(N/N=C/c2ccccc2)n1	7	-6	-129	-18	-9	-20	.
COc1ccc(S(=O)(=O)N2CCOCC2)cc1NC(=O)Cc1ccc(F)cc1	7	0	5	-11	.	17	.
CCCn1c(=N)n(CC(=O)c2ccc(Cl)cc2)c2ccccc21	-6	15	66*	-11	16	24	60*
Cc1cc(C)c2sc(N(CCCN(C)C)C(=O)c3ccc(S(=O)(=O)N(C)C4CCCCC4)cc3)nc2c1	-14	-6	107*	42	90*	1	98*

Screening data: PubChem BioAssay, several laboratories
